An excerpt weighted towards active compounds, which were near 9.2% of everything screened.
Rab9 promoter act – activates the Rab9 promoter; Huh7 Rab9 promoter-luciferase reporter, luminescence, 24 h; AID 485297; Potency, µM (highest dose often 9.22 µM), inactives show at the top dose activation, negative = inhibition, actives largely listed as activators; actives 2.8% (n = 320,000); note: % of control where 0% means no effect; nearly all actives have a fitted effect of over 60% in size
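Quantitative HTS format; Huh7 Rab9-luciferase reporter cells (1500/well) receive compound 2 h post-plating, incubate 24 h at 37 °C, then get luciferase reagent for 10 min before luminescence reading.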
SMN2 splice up – enhancers of SMN2 splice variant expression; actives 2.8% (n = 210,000); Potency, µM (series often up to 46.1 µM), for the others: at the highest dose activity change, positive = activation, usual class: activators; AID 1458; HEK293 SMN2-luciferase splicing reporter, luminescence, 30-36 h; note: % of control where 0% means no effect; nearly all actives have a fitted effect of over 55% in size
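HEK293 cells carry an SMN2 minigene-luciferase reporter in which exon 7 inclusion puts luciferase in frame. Cells were seeded at 2000 cells/well, attached for 10-12 hours, then exposed to compounds for 30-36 hours at 37C before ONE-Glo luminescence.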
NPC1 promoter act – activators of NPC1 promoter | Huh7 NPC1 promoter luciferase reporter, 24 h | Potency, µM (top dose mostly 9.22 µM), inactives show top-dose activation, most hits filed as activators | actives 2.4% (n = 320,000) | AID 485313; note: % of control where 0% means no effect; nearly all actives have a fitted effect of over 60% in size
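Stable NPC1-promoter luciferase Huh7 line; cpd (DMSO) 24 h, 37 °C, 5% CO2; Amplite luciferase reagent 10 min RT; luminescence readout. qHTS format.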
ELG1 DNA repair – ELG1-dependent DNA repair inhibition; actives 2.3% (n = 330,000); HEK293T ELG1-luciferase reporter, luminescence, 16 h; DNA damage induced by 5-fluorouridine; Potency, µM (titrated, usually from 46.1 µM), without a hit: at the highest dose activity change, negative = inhibition, most hits filed as inhibitors; AID 504467; note: % is set by controls: 0 for no effect and ±100 for the full control effect; nearly all actives have a fitted effect of over 55% in size
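HEK293T cells expressing luciferase-tagged ELG1 (2,000/well) received 5-Fluorouridine plus compound or DMSO for 16 hr at 37 °C. Luciferase was read by ONE-Glo luminescence after 30 min at room temperature.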
ELG1 genotoxic – genotoxicity induction in ELG1-luciferase HEK293T cells. HEK293T ELG1-luciferase reporter, luminescence, 16 h. Potency, µM (titrated, usually from 46 µM), without a hit: top-dose activity change, positive = activation, actives largely listed as activators. actives 1.3% (n = 330,000); note: % of control where 0% means no effect; nearly all actives have a fitted effect of over 60% in size
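Genotoxic stress is detected as increased luminescence from luciferase-tagged ELG1 in HEK293T cells, measured with ONE-Glo after a 16 hr treatment at 37 °C.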
FLuc modulator – counter-screen for miR-21 project: firefly luciferase inhibitors or activators; actives 6.9% (n = 360,000); Potency, µM (highest dose often 57.5 µM), for inactives: at the top dose activity change, negative = inhibition, actives largely listed as inhibitors; purified FLuc, Km substrates, luminescence inhibition; AID 588342;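 note: plate controls were vehicle for no effect and reference inhibitor for full effect; nearly all actives have a fitted effect of over 55% in size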
Target sequence (P08659 whole entry, looked up): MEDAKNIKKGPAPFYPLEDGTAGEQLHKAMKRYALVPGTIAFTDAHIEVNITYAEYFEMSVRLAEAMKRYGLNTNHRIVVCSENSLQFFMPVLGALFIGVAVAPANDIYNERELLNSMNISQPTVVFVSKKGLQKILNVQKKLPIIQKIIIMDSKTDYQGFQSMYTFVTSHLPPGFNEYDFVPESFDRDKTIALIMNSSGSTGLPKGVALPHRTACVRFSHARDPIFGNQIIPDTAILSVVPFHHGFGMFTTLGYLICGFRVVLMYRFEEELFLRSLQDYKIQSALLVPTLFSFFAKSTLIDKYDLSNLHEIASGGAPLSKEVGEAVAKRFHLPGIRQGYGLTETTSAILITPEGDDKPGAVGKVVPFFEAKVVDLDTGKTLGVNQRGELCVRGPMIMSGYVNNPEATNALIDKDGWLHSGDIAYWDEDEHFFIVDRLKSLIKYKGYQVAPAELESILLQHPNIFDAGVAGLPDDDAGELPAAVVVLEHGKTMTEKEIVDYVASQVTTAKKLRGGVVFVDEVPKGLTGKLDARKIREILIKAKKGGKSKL
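Purified P. pyralis luciferase, 10 nM final, with Km-level 10 uM D-luciferin and 10 uM ATP in 50 mM Tris acetate pH 7.5, 10 mM Mg acetate, 0.01% Tween-20, 0.05% BSA; 6-point qHTS titration about 60 µM downward; luminescence read.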
Starred values were filed as active, the others as inactive; u = inconclusive; x = no result shown; [ ] = remark or other dose. Calls come from the whole dose curve; as a rule, active = well fitted curve in the direction sought with a large enough effect; inconclusive = small, poorly fitted or top-dose-only effect, or another doubt; inactive = no such curve, though single readings can be large; an effect the other way counts as inactive or inconclusive. Potency is the fitted concentration of half-maximal effect.

SMILES	Rab9 promoter act	SMN2 splice up	NPC1 promoter act	ELG1 DNA repair	ELG1 genotoxic	FLuc modulator
COc1ccc(CCN2CC(C(=O)N3CCC(OC)CC3)CCC2=O)cc1 (stereo not drawn)	15%	x	-1%	18%	2%	5%
CCN1CCN(Cc2ccc3c(c2)Cc2ccccc2-3)CC1	2%	-15%	0%	-24%	-14%	-5%
COc1cc(C(=O)Nc2cccc3cccnc23)cc(OC)c1OC	-6%	-7%	1%	21µM*	-8%	-9%
COc1ccccc1N1CCN(/N=C\c2cccnc2)CC1	4%	x	-3%	u	5%	-18%
Cn1nccc1C(=O)Oc1cccc(/C=N/NC(=O)c2ccccc2O)c1	9%	x	-1%	u	u	9.5µM*
COc1ccccc1CN(Cc1ccco1)c1cnc(S(C)(=O)=O)nc1C(=O)Nc1ccccc1Cl	x	x	x	x	x	-7%
Cc1ccc(NC(=O)Cn2cc(S(=O)(=O)Cc3ccc(F)cc3)c3ccccc32)cc1Cl	x	x	x	x	x	-14%
O=C(Nc1ccccc1C(F)(F)F)c1cc(-c2ccc3c(c2)OCCO3)on1	x	x	x	x	x	0.38µM*
CCN1C(=O)c2ccccc2S(=O)(=O)c2ccc(C(=O)NCc3ccccc3OC)cc21	x	-13%	x	x	x	0%
O=C(N/N=C/c1cccc(F)c1)NC1CCCCC1	24%	30%	15%	u	17%	u
CCN(CC)c1ccc(/C=N/NC(=O)c2c[nH]c3ccccc23)cc1	1%	-17%	6%	8%	1%	11µM*
Cc1cccc(C)c1OCC(=O)Nc1cccc(NC(=O)c2ccco2)c1	-3%	-25%	-1%	18µM*	-6%	u
O=C(NCc1ccco1)c1cccc2c1C(=O)c1ccc(N3CCCC3)cc1S2(=O)=O	x	x	x	13µM*	-5%	x
COc1ccc(-c2c(C#N)c(SCC(=O)Nc3ccc(C)c(C)c3)nc(C)c2C(=O)Nc2ccccc2)cc1OC	x	-5%	x	x	x	4%
Cc1ccc(NC(=O)N2CCCC2)cc1Cl	28%	16%	17%	u	10%	-20%
O=C(Nc1ccc2oc(-c3ccccc3F)nc2c1)c1ccccc1F	3.5µM*	x	2.2µM*	u	16%	4.8µM*
O=C(N/N=C/c1cn(-c2cccs2)nc1-c1ccccc1)c1ccccc1O	-4%	x	-2%	u	-2%	9.5µM*
CCCCNS(=O)(=O)c1ccc2nc(SCC(=O)Nc3sccc3C#N)[nH]c2c1	0%	-10%	0%	16µM*	-24%	u
Cc1ccc(NC(=O)c2cc(=O)c3ccccc3o2)cc1S(=O)(=O)N1CCOCC1	-3%	x	3%	23µM*	-7%	2%
c1ccc(Cn2c(-c3ccccc3)nc3nc4ccccc4nc32)cc1	-2%	-23%	0%	21µM*	-6%	-12%
COc1ccc(NC(=O)n2ncc3c(C)cccc32)cc1	0.1µM*	x	0.089µM*	u	u	3µM*
CCOc1ccc(-c2c(C)nn3c(C)c(C(=O)NCC(C)c4ccccc4)cnc23)cc1OCC (stereo not drawn)	x	x	x	x	x	-9%
COc1ccc(C(=O)Nc2nnc(S(=O)(=O)N3CCCc4ccccc43)s2)cc1	x	x	x	x	x	-5%
Cc1cc(NC(=O)CSc2nc3c(cc2C#N)CCC3)no1	0.5µM*	x	0.5µM*	u	4.1µM*	u
COC(=O)/C(=C\c1cc(OC)c(OC)c(OC)c1)c1nc2ccccc2[nH]1	-4%	-99%	-10%	u	-6%	u
SMILES	Rab9 promoter act	SMN2 splice up	NPC1 promoter act	ELG1 DNA repair	ELG1 genotoxic	FLuc modulator
CCCCNC(=O)c1sc2ncnc(N3CCc4ccccc4C3)c2c1C	-7%	1%	3%	u	-4%	-3%
COc1ccc2c(=O)c(-c3ccc4c(c3)OCO4)coc2c1	0.4µM*	11µM*	0.35µM*	u	2.9µM*	0.67µM*
CCN(CC)C(=O)[C@H]1C[C@H](CC(=O)NCCCOC)C(=O)N2CCc3c([nH]c4cc(-c5ccco5)ccc34)[C@]12C	x	x	x	-25%	-1%	x
CCn1cc(CN2CCCC(C(=O)Nc3cccc(-n4cccn4)c3)C2)c(C)n1 (stereo not drawn)	6%	x	-1%	-3%	-4%	0%
COc1ccc(CCN2C(=O)c3[nH]nc(-c4ccccc4O)c3C2c2ccc(O)c(OC)c2)cc1 (stereo not drawn)	x	5%	x	x	x	4%
CCCCNc1c(-c2ccc(SC(C)CC)c(OC)c2)nc2ccc(C)cn12 (stereo not drawn)	-1%	x	0%	5%	-6%	8.5µM*
Cc1ccc(-c2cc(C(=O)N3CCN(c4ccc(O)cc4)CC3)c3ccccc3n2)cc1	x	x	x	u	0%	x
Cc1ccccc1Cn1nc(C)c(NC(=O)c2cc(CC(C)C)on2)c1C	-16%	-26%	0%	26µM*	-8%	0%
Cc1cc(=O)[nH]c(NN=C2C3CC4CC(C3)CC2C4)n1	-10%	x	-5%	6%	-1%	-3%
COCCN=c1scc(-c2ccco2)n1/N=C/c1ccc(O)c(O)c1O	-5%	7%	-4%	20%	9%	17µM*
Cc1ccc(C2=NN(C(=S)Nc3ccccc3)C(c3ccco3)C2)cc1 (stereo not drawn)	3.2µM*	13µM*	2.8µM*	u	u	7.6µM*
COc1ccc(C(=O)N[C@H](C(=O)NCCc2ccc3c(c2)OCCO3)C(C)C)cc1	x	x	x	0%	4%	x
Cc1ccc(-c2cc(C(=O)Nc3ccc(S(=O)(=O)Nc4onc(C)c4C)cc3)c3ccccc3n2)cc1	4%	27%	-2%	-10%	1%	13µM*
COc1ccc(-n2c(C)cc(/C=C3\C(=O)NN(c4ccccc4)C3=O)c2C)cc1	27%	u	u	u	u	2.7µM*
O=C(NCc1nc2ccccc2[nH]1)C1=C[C@@H](c2csc3ccccc23)C[C@@H](OCCCCO)O1	-1%	x	-8%	23µM*	-10%	-6%
COc1ccc(-c2ccc(-c3noc(-c4ccccc4F)n3)c(OC)n2)cc1	-1%	0%	-1%	7%	0%	-4%
Cc1ccc2nc(-c3ccccc3)oc(=O)c2c1	2%	x	-7%	0%	5%	3.8µM*
Nc1ncnc(NCc2ccc(F)cc2)c1[N+](=O)[O-]	-2%	-15%	-2%	8.2µM*	-16%	0%
CCOc1ccc(-c2cc(N3C(=O)Nc4ccccc4N3O)on2)cc1	16%	16%	15%	u	2%	2.4µM*
O=C(Nc1ccc(Cl)cc1)C1CCCN(S(=O)(=O)c2ccc3[nH]c(=O)ccc3c2)C1 (stereo not drawn)	x	x	x	x	x	-1%
O=C(Nc1ccc(SC(F)F)cc1)c1cc(-c2cccs2)on1	x	x	x	x	x	-14%
CN(C)c1ccc(CNC(=O)c2ccc(NC(=O)N3CCCCc4ccccc43)cc2)cc1	x	x	x	x	x	-5%
COc1cccc(NC(=O)Cn2c(=O)n(CC(=O)NCCc3ccccc3)c(=O)c3sccc32)c1	x	10%	x	x	x	3%

Screening data from PubChem BioAssay.
